hcGAS lum: Primary biochemical luminescence assay for human cyclic GMP-AMP synthase inhibitors | recombinant h-cGAS, ATP depletion, Kinase-Glo luminescence | inhibition, % at 12.5 µM | 290,000 tested, 0.081% active | AID 1259398, 2018
NPYLR7 ag: agonists of mosquito NPYLR7 receptor, primary screen, cell-based, Aedes aegypti, calcium fluorescence, mosquito biting behavior | AID 1259423, 2018 | 270,000 tested, 0.15% active | activation, % at 10 µM | Aedes aegypti neuropeptide Y-like receptor 7 (NPYLR7) | HEK293T NPYLR7/Galpha15, GCaMP6s calcium fluorescence; in the data active = activation above about 40%
mcGAS inh: cyclic GMP-AMP synthase inhibitors, mouse, primary biochemical chemiluminescence; recombinant cGAS, Kinase-Glo ATP depletion luminescence; inhibition, % at 12.5 µM; 160,000 tested, 0.15% active
Of the large screens only hits and unclear results are named; the others gave an inactive call; ! = not active in a repeat. Only some compounds are listed: those with a hit (about 0.24% of all), similar ones and a draw of the others. Rule as the data show it, unless noted: active = inhibition above about 40%; inactive = the rest.

COc1ccc(-c2cccc(-c3ccc(NC(=O)c4c(F)cccc4F)cc3)n2)cc1	none
COC(=O)C1=C(C)NC(C)=C(C(=O)OC)C1c1cc(Cl)ccc1OC(F)F	none
Oc1cc2c(cc1O)C1c3ccc(O)c(O)c3OCC1(O)C2 (centres undefined)	mcGAS inh 50
O=C(O)c1c[nH]c2c(ccc3ccccc32)c1=O	mcGAS inh 42
Cc1ccc(CN(C(=O)c2cc3cc(Cl)ccc3[nH]2)C(C)C)o1	NPYLR7 ag 118.4 (no result: mcGAS inh)
Cc1cc(O)c(CN2CCN(CCO)CC2)c2c1C(=O)/C(=C/c1cccs1)O2	none
CC(C)N1CCOC(Cc2nn3c(Cc4ccccc4)nnc3s2)C1 (centres undefined)	none
Oc1[nH]c(=S)sc1C=Nc1ccccc1	mcGAS inh 57.2
O=C(NCc1cccc(F)c1F)c1ccc(-c2cc(-c3cccc4c3OCCO4)[nH]n2)cc1	mcGAS inh 105 (no result: NPYLR7 ag)
CC(C)Oc1ccc(S(=O)(=O)N2CCCCC2)cc1NC(=O)CCl	none (no result: mcGAS inh)
CCOC(=O)c1c(N)c2c(-c3ccccc3)c(C#N)c(OCC)nc2n1C	none (no result: mcGAS inh)
Cc1cc(C(=O)N2CC(=O)N(Cc3cccnc3)CC(OCC3CC3)C2)nn1C (centres undefined)	none
NC(=O)C1(N2CCCCC2)CCN(Cc2nc(Cc3ccccc3)no2)CC1	none
Cc1ccc(CN(C)C(=O)NCC(C)(C)S(C)(=O)=O)s1	none (no result: mcGAS inh)
CC(C)(O)C#Cc1ccc(CN2CC[C@@H](N3CCN(c4ccccn4)CC3)[C@H](O)C2)cc1	none (no result: mcGAS inh)
CN(Cc1ccccc1)c1nc(CCN)nc2ccccc12	hcGAS lum 47
COc1ccc(/C=C2\SC(=S)N(C(CCSC)C(=O)O)C2=O)cc1OC (centres undefined)	none
CCN1C(=Cc2ccc3cc(C)ccc3[n+]2CC)Sc2ccccc21	NPYLR7 ag 74 (no result: mcGAS inh)
CCOC(=O)c1c(-c2ccccc2)csc1N=Cc1nc(-c2ccco2)oc1O	NPYLR7 ag 141
N#CC(=Cc1ccc(Cl)cc1Cl)C(N)=S	mcGAS inh 67
O=C1c2ccc(-c3nc4ccccc4c(=O)o3)cc2C(=O)N1c1nc2ccccc2s1	mcGAS inh 45
N#CC(C#N)=C1C=CN(c2ccc(Br)cc2)C=C1	none (no result: mcGAS inh)
CCOC(=O)/C(C#N)=C1/Sc2ccccc2N1C	none (no result: mcGAS inh)
CC(=O)c1cccc(-c2ccc(F)cn2)c1	none (no result: mcGAS inh)
CNc1cc(-c2ccc(CN3CCCCC3)cn2)c2cc[nH]c2n1	hcGAS lum 60
Cc1nn(-c2ccc(Br)cc2)c2c(=O)ccccc12	none (no result: mcGAS inh)
CC(C)CN(CCC#N)C(=O)C1CCN(S(=O)(=O)c2ccccc2)CC1	none (no result: mcGAS inh)
CCOC(=O)c1c(N=Cc2nc(-c3ccccc3)oc2O)sc(C)c1C	none
COc1cccc(CN2C(=O)c3cccc(N)c3C2=O)c1	NPYLR7 ag 43 (no result: mcGAS inh)
N#CC1C(=N)SC(=N)C(C#N)C1c1ccc(F)cc1F (centres undefined)	none
COc1ccc(C(=O)Nc2c(C)nc3sccn3c2=O)c(OC)c1	none
CCc1ocnc1C(=O)N(C)Cc1ccccc1OCC(C)C	none
CCCn1ccnc1CN1CCN(c2ncccc2C)CC1	none (no result: mcGAS inh)
COc1ccc(-c2csc(NC(=O)CN3CC(C)CC(C)C3)n2)c(OC)c1 (centres undefined)	none (no result: mcGAS inh)
O=C1NC(=Nc2cccc(Cl)c2)N2Cc3ccccc3CC12 (centres undefined)	none (no result: mcGAS inh)
CCC(C)(C)NC(=O)c1cccn2c(C)nnc12	none
c1ccc(CNc2nc(NCCc3ccncc3)c3sccc3n2)cc1	NPYLR7 ag 59.3 (no result: mcGAS inh)
